In the library only some 1.3% were active in any assay of this set; here they are far more common.
TRPML1 agonist: qHTS for Agonists of the Human Mucolipin Transient Receptor Potential 1 (TRPML1); activation, % (no concentration beside the values); Mucolipin-1 (Homo sapiens), Q9GZU1; TRPML1-expressing cells, Ca2+ dye fluorescence, FDSS; 410,000 tested, 0.12% active; in the data active = activation above about 50%; inconclusive = mostly about 30% to 49%
Target sequence (Q9GZU1 whole entry, looked up): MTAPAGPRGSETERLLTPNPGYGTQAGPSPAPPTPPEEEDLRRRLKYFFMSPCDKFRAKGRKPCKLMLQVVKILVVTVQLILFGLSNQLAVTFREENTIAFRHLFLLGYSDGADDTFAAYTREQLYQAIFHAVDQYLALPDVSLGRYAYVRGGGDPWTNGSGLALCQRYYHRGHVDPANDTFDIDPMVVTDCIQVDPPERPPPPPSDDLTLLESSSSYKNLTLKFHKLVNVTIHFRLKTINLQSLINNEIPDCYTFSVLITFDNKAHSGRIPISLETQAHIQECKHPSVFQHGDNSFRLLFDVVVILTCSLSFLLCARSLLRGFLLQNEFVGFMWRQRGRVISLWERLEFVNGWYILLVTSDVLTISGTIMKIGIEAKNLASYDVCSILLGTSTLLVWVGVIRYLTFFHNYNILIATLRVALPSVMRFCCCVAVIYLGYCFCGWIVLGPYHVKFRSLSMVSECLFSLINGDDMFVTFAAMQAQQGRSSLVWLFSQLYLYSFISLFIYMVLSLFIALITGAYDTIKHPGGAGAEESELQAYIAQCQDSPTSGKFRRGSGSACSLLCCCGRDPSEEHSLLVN
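In this qHTS format, compounds were pin-transferred onto Ca8-dye-loaded TRPML1-DL cells induced with Tet overnight, and intracellular Ca2+ fluorescence was recorded kinetically for 110 s after a 10 s baseline. A subsequent 4uM final 54-4 (EC80) addition followed by a second 110 s read served as the antagonist phase.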
TRPML1 blocker: qHTS for Inhibitors of the Human Mucolipin Transient Receptor Potential 1 (TRPML1); Mucolipin-1 (Homo sapiens), Q9GZU1; TRPML1-inducible cells, Ca2+ dye fluorescence, FDSS; stronger effect = lower value; inhibition of EC80 agonist-evoked calcium signal; activity change, negative = inhibition, % (test concentration not listed); 390,000 tested, 0.02% active; AID 624415, 2012; in the data active = activity change below about -50%; inconclusive = between about -30% and that limit;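 also: stimulus is agonist 54-4 at its EC80 concentration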
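Tet-induced TRPML1-DL cells loaded with Ca8 no-wash calcium dye were read kinetically on FDSS. Compound addition was followed by EC80 agonist 54-4 (4 uM final); inhibition was read over 110 s.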
BRCA1 expr act: qHTS Assay to Identify Small Molecule Activators of BRCA1 Expression. MCF7-BRCA1-FFLuc reporter, luminescence, 48 h; response scale: scaled: vehicle 0%, 10 µM genistein 100%. Potency, µM (doses to about 46.1 µM), hits mostly activators. 380,000 tested, 1.1% active; also: nearly all actives have a fitted effect of over 80% in size
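First, MCF7-BRCA1-FFLuc cells (2000/well) attach for 2 h; next, compounds are pin-added and incubated 48 h at 37 °C; finally, luciferase reagent is added and luminescence read after 15 min.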
IL2 activator: qHTS of IL-2 Activators; IL-2 activation reporter assay, cell-based qHTS; stimulated with anti-CD3/CD4/CD28 beads; in transgenic mouse T cells; activation, % (series mostly up to about 46 µM); 360,000 tested, 0.065% active; in the data active = activation above about 50%; inconclusive = mostly about 30% to 49%
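Unstimulated transgenic mouse T cells preincubated 60 min with compound, then stimulated with anti-CD3/anti-CD4-coated beads plus anti-CD28 for 18 h at 37 degrees C. IL-2 response read as EGFP and DsRed fluorescence by plate cytometry.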
PKM2 activator: qHTS Assay for Activators of Human Muscle isoform 2 Pyruvate Kinase | Pyruvate kinase PKM (Homo sapiens), P14618 | purified PKM2, Kinase-Glo ATP luminescence, activation; response scale: 0% is enzyme alone, no compound | Potency, µM (highest dose often 57.5 µM), usual class: activators | 260,000 tested, 0.34% active; also: nearly all actives have a fitted effect of over 55% in size
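ATP formation by purified human PK-M2, quantified via coupled luciferase luminescence after 1 h at room temperature with 0.1 mM ADP and 0.5 mM PEP final.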
TSG101-PTAP inh: qHTS Assay for Iinhibitors of HIV-1 Budding by Blocking the Interaction of PTAP/TSG101; Fluorescence polarization, FITC-PTAP peptide / Tsg101 binding; Potency, µM (series often up to 115 µM), most hits filed as inhibitors; 340,000 tested, under 10 active; AID 493005, 2010; active = well fitted inhibition curve with a large enough effect in the main read-out, with a control signal flat, not every such curve was filed as active; inconclusive = small, poorly fitted or top-dose-only effect, or effect the other way, or a change in a side signal; inactive = no such curve, though single readings can be large or run the other way
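FP read-out: FITC-PTAP peptide, 50 nM final, binding Tsg101 binding domain, 10 uM final; 20 min, r.t.; 10 mM HEPES pH 7.5, 0.15 M NaCl, 0.01% Tween 20, 3 mM EDTA, 0.1 mM TCEP.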
Numbers stand for hits; 0 = inactive; ? = inconclusive; - = not tested or not shown; [ ] = dose if it differs, or a comment. Unless noted, calls follow the shape of the dose curve; as a rule, active = well fitted activation curve with a large enough effect; inconclusive = small, poorly fitted or top-dose-only effect; inactive = no such curve, though single readings can be large or run the other way.

SMILES | TRPML1 agonist | TRPML1 blocker | BRCA1 expr act | IL2 activator | PKM2 activator | TSG101-PTAP inh
O=C(/C=C/c1ccc(Cl)cc1Cl)Nc1ccncc1 | 0 | 0 | 0 | 0 | 0 | 0
COc1ccc(C(=O)CSC(=S)N2CCCCC2)cc1 | 0 | - | 3.2µM | 0 | - | -
O=C(NCc1ccco1)c1ccc(C(=O)NCc2ccco2)cc1 | 0 | 0 | 0 | 0 | - | 0
N/C(=N\OC(=O)c1ccc(Cl)cc1)c1ccc(Cl)cc1 | 0 | 0 | 11µM | 0 | 0 | 0
Cn1nccc1C(=O)Nc1ccc2c(c1)OCO2 | 0 | 0 | 12.6µM | 0 | 0 | 0
CN(C)c1ccc(/C=C(\C#N)C(=O)Nc2nc3c(s2)CCN(Cc2ccccc2)C3)cc1 | ? | 0 | 0 | 59 | 0 | ?
O=C1[C@H](Cc2ccccc2)NC/C=C\C[C@H](c2ccc(Cl)cc2)N1Cc1ccc(Cl)cc1 | 0 | - | - | - | - | -
CCOc1ccc(N/C(C)=C/C(=O)c2ccc3c(c2)OCCO3)cc1 | 0 | 0 | 4.5µM | 0 | 0 | 0
O=C(NC1CCCCC1)c1cccs1 | 0 | 0 | 0 | 0 | 0 | 0
CCN1C(=O)/C(=C/C=C2/CCCN2C)OC1=S | 0 | 0 | 7.1µM | 0 | 0 | ?
COc1ccc(-c2ccc(C(=O)Nc3cccc(F)c3)c3occc23)c(C)c1 | 0 | - | ? | 0 | - | -
COc1ccc(-c2noc(CCC(=O)Nc3cccnc3)n2)cc1OC | 0 | 0 | 0 | 0 | 8.9µM | 0
CN(C)c1ccc(/C=C/c2ccnc3ccccc23)cc1C=O | 0 | - | 0 | - | - | -
Cc1nc2ccccc2n1CCc1nc2c3ccccc3nc(SCc3ccc(C#N)cc3)n2n1 | 0 | 0 | - | - | - | -
Clc1cccc(CSc2ccc(-c3ccco3)nn2)c1 | 0 | 0 | 0 | 0 | 0 | 0
O=C(/C=C/c1ccco1)Nc1nc(-c2ccccn2)cs1 | 0 | 0 | 0 | 0 | 0 | 0
O=c1cc(-c2ccccc2F)oc2ccccc12 | 0 | 0 | 12.6µM | 0 | 0 | 0
CCOC(=O)c1c(-c2ccc(Br)cc2)csc1NC(=O)c1ccc(C(C)(C)C)cc1 | 0 | 0 | - | - | - | -
N/C(=N\OC(=O)c1ccc(F)cc1)c1ccccc1 | 0 | 0 | 0 | 0 | 0 | 0
Nc1ccccc1N=Cc1ccc(-c2cccc(Cl)c2)o1 | 0 | 0 | 0 | 0 | 28µM | 0
O=C(Nc1ccc2c(c1)OCO2)c1c(F)cccc1F | 0 | 0 | 4.47µM | 0 | 0 | 0
O=C(Nc1ccc2ccccc2n1)c1ccccc1 | 0 | 0 | 0 | 0 | - | 0
COC(=O)c1ccccc1NC(=O)c1cc2nc(-c3ccc(OC)cc3)cc(C(F)(F)F)n2n1 | 0 | 0 | 0 | - | - | -
O=C(NN=Cc1ccc2c(c1)OCO2)C1CC1 | 0 | 0 | 7.08µM | 0 | - | 0
CCOc1ccc(NC(=O)Nc2ccccc2SC)cc1 | 0 | 0 | 2.8µM | 0 | 0 | 0
SMILES | TRPML1 agonist | TRPML1 blocker | BRCA1 expr act | IL2 activator | PKM2 activator | TSG101-PTAP inh
CCC(Cc1ccccc1)NC(=O)Cn1ncc2c3ccccc3n(Cc3ccccc3)c2c1=O (stereo not given) | 0 | 0 | - | - | - | -
CCC(C(=O)N1CCN(c2ccccc2F)CC1)n1nc(C)c2sc3ccccc3c2c1=O (stereo not given) | 0 | 0 | - | - | - | -
Oc1[nH]c2ccccc2c1N=Nc1ccccc1 | 0 | 0 | 0 | 0 | 0 | ?
Cc1cc(-n2c(C)cc(C(=O)CSc3nnnn3-c3ccccc3)c2C)no1 | 0 | 0 | 0 | 0 | 0 | 0
CC(=O)N1CCN(C(=O)c2ccc(-c3ccccc3Cl)o2)CC1 | 0 | 0 | 11µM | 0 | - | 0
Cc1nc(-c2ccc(S(=O)(=O)Nc3cc(Cl)ccc3C)cc2)co1 | 0 | 0 | 0 | - | - | -
CCOC(=O)CN1C(=O)S/C(=C/c2ccc3c(c2)n(C)c(=O)n3C)C1=O | 0 | 0 | 5µM | 0 | 0 | 0
Cn1cc(S(=O)(=O)c2ccccc2)c(=O)c2cc(Cl)ccc21 | 0 | 0 | 0 | 0 | - | 0
CCCCOc1ccc(CNC(=O)c2cnc3sc(N4CCCC4)nn3c2=O)cc1 | 0 | 0 | - | - | - | -
Cn1c(CCNC(=O)c2ccco2)nc2cc(NC(=O)c3ccco3)ccc21 | 0 | 0 | 8.91µM | 0 | 0 | 0
C[N+]1(CC(=O)c2ccccc2)CCc2ccccc2C1 (stereo not given) | 0 | - | - | - | - | -
COc1ccc(C2=NOC(CNC(N)=S)C2)cc1 (stereo not given) | 0 | 0 | 3.2µM | 0 | 0 | 0
COc1cccc(N2C(=O)CSC23C(=O)N(Cc2ccccc2)c2ccccc23)c1 (stereo not given) | 0 | 0 | 0 | - | - | -
O=C(CSc1nnc(-c2ccc(F)cc2)o1)NC1CCCCC1 | 0 | 0 | 0 | 0 | 0 | 0
COc1ccc(NCc2nc3ccccc3n2C)cc1 | 0 | 0 | 4µM | 0 | 0[11.5 µM] | 0
Cn1c(=O)c2[nH]c(N3CCCCC3)nc2n(C)c1=O | 60.1 | 0 | 0 | 0 | 0 | ?
COc1ccccc1N1CCN(C(=O)CSc2nc(C)c(Cc3ccccc3)c(=O)[nH]2)CC1 | 0 | 0 | 0 | 0 | 13µM | 0
COc1ccc(C(=O)COC(=O)C2CCN(c3ccc(C(F)(F)F)cn3)CC2)c(OC)c1 | 0 | 0 | 0 | 0 | - | 0
O=C(/C=C/c1ccco1)Nc1nc(-c2ccccc2)cs1 | 0 | 0 | 8.9µM | 0 | 0 | 0
Cc1ccc(NS(=O)(=O)c2c(C)nc3sccn3c2=O)cc1C | 0 | 0 | 0 | 0 | 4.5µM | 0
CC(C)(C)n1ncc2c(=O)n(CC(=O)c3ccccc3)cnc21 | 0 | 0 | 12.6µM | 0 | 0 | 0
O=[N+]([O-])c1cccc(/C=N\N2CCN(Cc3ccccc3Cl)CC2)c1 | 0 | ? | 0 | 0 | 0 | 0
CC(Sc1ccc2c(c1)OCCO2)C(=O)Nc1ccc2c(c1)OCO2 (stereo not given) | 0 | 0 | 0 | 0 | 0 | 0
